Source: PubChem BioAssay AID743048 (Broad Institute, 2013)
Results with a measured potency or affinity are listed apart.

Biological target: Paired box protein Pax-2 (Homo sapiens) (UniProt Q02962)
Experiment: inhibitors acting on PAX2 in cells – cell-based, plate reader, dry powder samples, selectivity assay for PAX8 inhibitor project, dose response (AID 743048)
Details: Pax2 cell-based reporter; series mostly up to 50 µM; activity, negative = inhibition: at the top concentration; call rule not given here

Chain of Paired box protein Pax-2 (Homo sapiens) (Q02962 whole entry, looked up): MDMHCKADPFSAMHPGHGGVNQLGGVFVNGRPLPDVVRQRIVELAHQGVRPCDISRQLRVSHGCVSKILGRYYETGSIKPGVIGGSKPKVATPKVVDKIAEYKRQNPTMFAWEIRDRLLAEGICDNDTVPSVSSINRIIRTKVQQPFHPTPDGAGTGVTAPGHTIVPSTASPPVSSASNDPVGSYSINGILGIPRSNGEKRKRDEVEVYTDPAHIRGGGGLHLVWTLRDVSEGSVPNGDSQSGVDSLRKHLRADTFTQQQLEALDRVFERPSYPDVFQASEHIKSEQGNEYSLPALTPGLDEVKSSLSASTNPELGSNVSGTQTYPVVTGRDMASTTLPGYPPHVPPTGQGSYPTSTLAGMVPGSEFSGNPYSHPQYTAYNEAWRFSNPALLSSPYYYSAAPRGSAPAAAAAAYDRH

activity, negative = inhibition, inactive:
N#C[C@H]1N[C@H](CO)[C@@H]1c1ccc(C#Cc2ccccc2F)cc1 30.2% [at 35 µM]
COc1ccc(-c2cc(C(F)(F)F)nc(S(=O)(=O)CCCC(=O)Nc3cc(C)on3)n2)cc1OC 266% [at 26 µM]
N#C[C@@H]1[C@@H](c2ccc(-c3cccc(F)c3)cc2)[C@H](CO)N1C(=O)NC1CCCC1 -22.6% [at 35 µM]
CN(C[C@H]1N[C@@H](CO)[C@@H]1c1ccc(C2=CCCC2)cc1)C(=O)c1ccncc1 34.4% [at 35 µM]
COc1cccc2sc(N(CCCN(C)C)C(=O)CCS(=O)(=O)c3ccccc3)nc12 21.8%
CN(C[C@H]1N[C@@H](CO)[C@@H]1c1ccc(C2=CCCC2)cc1)C(=O)c1cccc(F)c1 279% [at 35 µM]
O=C(CCS(=O)(=O)c1ccccc1)Nc1nc2ccc(F)cc2s1 1.29%
C[C@@H]1CN([C@H](C)CO)C(=O)CCCn2cc(nn2)CO[C@H]1CN(C)C(=O)Nc1ccc(-c2cccs2)cc1 2.54% [at 35 µM]
O=C(CCCN1C(=O)/C(=C\c2cccc(Br)c2)SC1=S)Nc1ccccn1 43.3%
CC(=O)Nc1ccc(NC(=O)c2nc(S(=O)(=O)Cc3ccccc3)ncc2Cl)cc1 79.9% [at 26 µM]
Cc1ccc(-c2csc(NC3OC(=O)c4ccccc43)n2)cc1 (stereo not drawn) 9.07%
CC(C)c1cc(C(=O)OCC(=O)N2CCN(C(=O)c3ccco3)CC2)c(O)c(C(C)C)c1 -18%
CC1(C)CC(=O)c2sc(NC(=O)CCS(=O)(=O)c3ccccc3)nc2C1 -5.34%
O=C1/C(=C/c2cccc(Br)c2)SC(=S)N1CCC(=O)N(CCO)c1ccccc1 9.59% [at 26 µM]
O=C(CCCN1C(=O)/C(=C\c2cccc(Br)c2)SC1=S)Nc1cccnc1 46.5%
CN(C[C@H]1N[C@@H](CO)[C@@H]1c1ccc(C2=CCCC2)cc1)C(=O)c1ccc(F)cc1 231% [at 35 µM]
NS(=O)(=O)c1ccc(CCN2C(=O)/C(=C\c3ccc(Cl)cc3)SC2=S)cc1 -15.3%
C[C@H]1CN([C@@H](C)CO)C(=O)CCCn2nncc2CO[C@@H]1CN(C)C(=O)Nc1ccc(-c2cccs2)cc1 24.6% [at 35 µM]
